Results: the supplement of paper PMC3334620
Whole data set: some 33,000 sequences, median “E-score (-0.5 to 0.5)” near -0.0059, cut for the highest 2% near 0.26. The full list was thinned out, with the highest values kept by preference.

target: T1, Cin5 (UniProt P40917); assay: PBM E-score (8-mer binding enrichment) (E-score (-0.5 to 0.5)); higher = stronger / more preferred TF binding; settings: protein concentration: 100 nM; construct: GST-full length
T1 sequence: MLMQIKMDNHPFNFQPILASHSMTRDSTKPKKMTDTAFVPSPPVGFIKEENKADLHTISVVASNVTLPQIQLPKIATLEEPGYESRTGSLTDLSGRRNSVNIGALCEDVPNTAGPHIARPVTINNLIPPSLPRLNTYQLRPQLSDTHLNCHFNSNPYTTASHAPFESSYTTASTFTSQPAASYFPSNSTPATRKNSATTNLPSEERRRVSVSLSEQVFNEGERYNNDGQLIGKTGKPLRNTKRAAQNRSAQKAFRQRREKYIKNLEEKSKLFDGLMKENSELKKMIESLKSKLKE
Experimental: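 Universal 'all 10-mer' protein binding microarrays (Agilent AMADID 015681) probed with GST-tagged S. cerevisiae TFs (full-length or DBD) made by in vitro transcription/translation (PURExpress), about 100-200 nM. Bound TF was detected with fluorescent anti-GST. Each ungapped 8-mer (which stands for itself and its reverse complement) is scored by the PBM enrichment score (E-score), a modified Wilcoxon-Mann-Whitney statistic from -0.5 to +0.5, computed with the Universal PBM Analysis Suite. Scale: above 0.35 generally sequence-specific binding.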

In order of rising “PBM E-score” value:
1. CACGGGGG  -0.401
2. CGGACCCC  -0.295
3. GAGGGCCC  -0.254
4. ACTCCTGG  -0.216
5. CCCCTCAG  -0.211
6. CTCTGAGC  -0.2
7. CCCTGGTA  -0.196
8. CCTTCATC  -0.183
9. GGCTCCAA  -0.169
10. GCTACGGA  -0.165
11. GTAGAACA  -0.165
12. GCTCTTCA  -0.157
13. CTGCATTA  -0.154
14. CCACAACG  -0.153
15. GGACTTAA  -0.15
16. CCGGGGCG  -0.146
17. CACGGCCA  -0.145
18. GTGGGAAC  -0.144
19. AGCAGCCC  -0.142
20. CACTGGGC  -0.14
21. AGACTTAA  -0.139
22. ACCGGGGC  -0.136
23. GGCTGTAA  -0.129
24. GCCACGCC  -0.127
25. CAGAGCAC  -0.123
26. ACCACAAG  -0.117
27. CGTGCCGA  -0.115
28. CTCTTGGC  -0.112
29. TACGGGAA  -0.108
30. ATGTGCGA  -0.106
31. CTACCCTA  -0.101
32. GGCCAACA  -0.0942
33. GTGCTCGA  -0.0887
34. CGTTCAAA  -0.0884
35. ATTAGGGC  -0.0867
36. ACTACCAG  -0.086
37. CCTATCCG  -0.0857
38. CGTGGTCA  -0.0679
39. AGCCGACG  -0.0574
40. CCAGCGAG  -0.0473
41. ATGGCTGC  -0.0428
42. ACGCAGCC  -0.0404
43. ACGCAAAT  -0.0291
44. ACCGTTAT  -0.0275
45. CGAACAAG  -0.0215
46. CGTAGGTA  -0.0204
47. CGTAAGGC  -0.0166
48. CTTAGGTC  -0.0156
49. AAGTAACG  -0.0154
50. CACATGTG  -0.00999
51. CATGTTGC  -0.00801
52. TAGATCCA  -0.00386
53. CCGGTACA  -0.00292
54. GAATGTGA  0.00014
55. GTGCATCA  0.00241
56. GACGTCAC  0.00326
57. CCCCATAA  0.00568
58. GTGCTAAA  0.00722
59. GCGCGGGA  0.012
60. CATCGATG  0.0124
61. CTCAGGTA  0.0217
62. GTACTCGA  0.0237
63. ACAATGTG  0.0255
64. CACGGTGG  0.0279
65. CCTAATCC  0.029
66. CCTATCTC  0.0294
67. GAATCCGA  0.0296
68. TCACCGGA  0.0333
69. CACCTCTA  0.0362
70. AGAGTTAA  0.0368
71. ACTGGGAT  0.0399
72. AATCACCG  0.0462
73. CCCCGCGA  0.05
74. AACATGTC  0.0503
75. GGAACAAC  0.0525
76. AATAATCC  0.0532
77. CTTATCTC  0.0536
78. ATGCTTCA  0.0559
79. ATGGGACA  0.0583
80. AGGAATGA  0.0586
81. CGCGTATC  0.06
82. CCGCGGGC  0.0691
83. GTGCAAGA  0.0774
84. CCGCGGAG  0.0845
85. AGGCTAAT  0.0863
86. CATAATGG  0.0936
87. CGGAGTGA  0.0979
88. ATGCATCG  0.098
89. AGGTCGAC  0.102
90. CTGTAATA  0.105
91. ATAAGACA  0.105
92. AACCCTAT  0.107
93. CAATGTGA  0.117
94. CGATCACG  0.117
95. ACTATCTC  0.121
96. CTGTAATC  0.128
97. ATAGTCAC  0.129
98. GTTATCTA  0.131
99. ATTAGGTG  0.131
100. AGTAATTG  0.132
101. CGGAATGA  0.146
102. ACTATCTA  0.148
103. AACTCGAT  0.15
104. CAGTAATC  0.15
105. ATTATCTG  0.152
106. CCCCACCC  0.153
107. GATAATCA  0.159
108. TCAATGAA  0.159
109. ATGCATTC  0.163
110. AGGAAATA  0.164
111. AACTCAAT  0.165
112. GATAATCC  0.17
113. AAGTAATT  0.181
114. AAACTAAG  0.185
115. AAGTAACT  0.186
116. ACAATTGT  0.188
117. CGAAATGA  0.19
118. GCCCACCC  0.191
119. ACTAACAT  0.192
120. GCGCGGAA  0.192
121. CGTAACCA  0.192
122. AGTAATAA  0.193
123. ATGTAATG  0.193
124. GTGTAATA  0.193
125. AGAACAAA  0.194
126. GCAATCAA  0.195
127. AAACTAAA  0.199
128. AGTAATAC  0.2
129. TATAATGA  0.21
130. CCCACCCA  0.21
131. AGTAAGCC  0.216
132. TGAACAAA  0.217
133. CGTAATAG  0.223
134. CGTAATTC  0.228
135. CCCACCCC  0.24
136. TATAATAA  0.241
137. GTTAGGTA  0.242
138. AATAATCG  0.247
139. AATCGATA  0.247
140. AATAATCA  0.257
141. AACATGTG  0.257
142. CATCGATA  0.258
143. CATAATCC  0.265
144. TGACTTAA  0.268
145. ATTAGGTA  0.271
146. ATTAGGTC  0.271
147. CGAACAAA  0.272
148. CCGCGGAA  0.272
149. CTTATCTA  0.276
150. GGGAATGA  0.277
151. AGTAATAG  0.279
152. ATGCATCA  0.287
153. TAATGTGA  0.292
154. CCCACCCG  0.293
155. ATTATCTC  0.306
156. AGTAATAT  0.306
157. AAACTAAT  0.312
158. ATTATCTA  0.315
159. CCGCGGGA  0.316
160. AAGTAACA  0.316
161. GGAACAAA  0.32
162. ACCCACCC  0.323
163. CATAATCG  0.324
164. CTTAGGTA  0.337
165. AAGTAATC  0.339
166. ATGCATTA  0.341
167. TATAATCA  0.342
168. ATGTAATA  0.361
169. CGTAATCC  0.383
170. ATGTAATC  0.383
171. CATAATCA  0.385
172. CGTAAGCC  0.39
